# The list is not random: actives were taken first. Their share in the collection is about 11%.
# HTT ATP protect: cytoprotection in Huntington HTT-Q103 PC12 cell model | Potency, µM (top dose mostly 56.4 µM), actives largely listed as activators | hit rate 0.14% among 230,000 | PC12 HTT-Q103 induced, cytoprotection, ATP luminescence, 40 h; note: nearly all actives have a fitted effect of over 45% in size
#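 ATP quantification (ATPlite) reports survival of PC12 cells in which tebufenozide, 100 nM final, switches on Htt exon 1 with 103 glutamines linked to GFP; compounds are titrated.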
# HPGD inh: inhibitors of human 15-hydroxyprostaglandin dehydrogenase (HPGD) | P15428 | purified HPGD, NADH fluorescence kinetic, PGE2 substrate | Potency, µM, usual class: inhibitors | hit rate 4.3% among 150,000 | AID 894; active = well fitted inhibition curve with a large enough effect, not every such curve was filed as active; inconclusive = small, poorly fitted or top-dose-only effect, or another doubt; inactive = no such curve, though single readings can be large or run the other way
#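 NADH formation kinetics: reaction with 30 uM PGE2 and 1 mM NAD+ (final), 20 nM enzyme, Tris-HCl pH 8 with Tween 20, after 15 min compound preincubation at room temperature. Fluorescence change, last versus first of five reads.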
# PNC inhibitor: blocks assembly of the perinucleolar compartment; PC3M PTB-GFP, PNC prevalence imaging, 16 h; hits give low values; activity change (PNC), negative = inhibition, % at 10 µM; hit rate 3.1% among 140,000; AID 2417;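 active = readout at or below -70, meaning at least 70% loss of cells showing the perinucleolar compartment, a nuclear body marking cancer cells; inconclusive = readout between -30 and a set limit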
#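 PC3M cells stably expressing PTB-GFP, 750–1000 cells/well, treated 16 h at 37 °C with compound (23 nl of library stock), in duplicate. After paraformaldehyde fixation and Hoechst stain, imaged at 20x; PNC prevalence scored by image analysis.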
# CBFb-RUNX1 inh: CBF-beta/RUNX1 interaction disruption. Q01196+Q13951. AlphaScreen CBFb-His/RUNX1-biotin binding, biochemical. Potency, µM (highest dose often 59.8 µM), actives largely listed as inhibitors. 230,000 tested, under 10 active. AID 1477
#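 CBF-beta (His) and RUNX1 (biotin), 30 nM each; 20 min preassociation; + compound, 15 min; + beads 50 ng each (Ni, streptavidin), 90 min; RT; AlphaScreen read.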
# ALDH1A1 inh: blocks purified human ALDH1A1 activity; P00352; Purified ALDH1A1, NADH fluorescence, propionaldehyde substrate; Potency, µM (titrated, usually from 75.3 µM), most hits filed as inhibitors; hit rate 7.3% among 220,000; AID 1030; active = well fitted inhibition curve with a large enough effect, not every such curve was filed as active; inconclusive = small, poorly fitted or top-dose-only effect, or another doubt; inactive = no such curve, though single readings can be large or run the other way
# Target sequence (P00352 whole entry, looked up): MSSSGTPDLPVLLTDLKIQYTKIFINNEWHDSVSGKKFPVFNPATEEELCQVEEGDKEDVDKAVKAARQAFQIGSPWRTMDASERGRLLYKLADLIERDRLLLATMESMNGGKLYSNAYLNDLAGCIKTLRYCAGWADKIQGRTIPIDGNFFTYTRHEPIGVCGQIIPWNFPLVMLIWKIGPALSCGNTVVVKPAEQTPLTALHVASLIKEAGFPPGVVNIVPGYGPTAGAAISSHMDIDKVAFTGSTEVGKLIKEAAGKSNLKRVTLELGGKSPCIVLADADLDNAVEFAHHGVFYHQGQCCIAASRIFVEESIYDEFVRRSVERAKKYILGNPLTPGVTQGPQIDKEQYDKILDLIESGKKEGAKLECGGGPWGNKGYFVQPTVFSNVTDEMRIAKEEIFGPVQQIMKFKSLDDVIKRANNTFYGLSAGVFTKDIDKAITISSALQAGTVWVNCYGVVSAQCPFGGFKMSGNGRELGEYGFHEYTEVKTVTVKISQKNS
# HTT aggregate: mutant huntingtin aggregation inhibition | PC12 HttQ103-GFP aggregates, Acumen cytometry, 40 h | Potency, µM (doses to about 46.1 µM), usual class: inhibitors | hit rate 1.1% among 220,000; note: nearly all actives have a fitted effect of over 60% in size
#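 Quantitative HTS on tebufenozide-induced (100 nM) PC12 cells stably expressing polyQ103 Huntingtin exon 1–GFP. Reduction of bright GFP aggregates, detected by laser scanning cytometry after lysis, identified actives across the titration.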
# A number is an active result; . = inactive; ? = inconclusive; / = not tested or not shown; [ ] = remark or other dose. Unless noted, calls come from the whole dose curve; as a rule, active = well fitted curve in the direction sought with a large enough effect; inconclusive = small, poorly fitted or top-dose-only effect, or another doubt; inactive = no such curve, though single readings can be large; an effect the other way counts as inactive or inconclusive.
SMILES,HTT ATP protect,HPGD inh,PNC inhibitor,CBFb-RUNX1 inh,ALDH1A1 inh,HTT aggregate
Cc1ccc(-c2csc(NC(=O)c3cccc(N4C(=O)CCC4=O)c3)n2)o1,.[10 µM],?,.,.,3.5µM,.
CS(=O)(=O)Nc1cccc(-c2cncnc2NCc2ccccc2)c1,.,/,/,/,.,/
CCOc1ccc(Nc2ccnc3cc(Cl)ccc23)cc1,.[10 µM],/,/,.,/,.[9.22 µM]
CCOc1ccc(NC(=O)NCC2CCN(c3ccc(OC)cc3)C2)cc1 (configuration not stated),.,.,.,.,?,.[9.22 µM]
O=C(O)c1ccc(NS(=O)(=O)c2ccsc2C(=O)O)c(O)c1,.,.,/,.,.,/
CCOC(=O)c1sc(NC(=O)CN(CC(C)C)CC(C)C)c(C(=O)OCC)c1C,.,?,-109.7,.,22.4µM,.
O=C(COC(=O)c1ccc([N+](=O)[O-])s1)Nc1ccc(Cl)cn1,.[10 µM],.,?,.,?,.
Oc1ccc(-c2n[nH]c(=S)n2Cc2ccccc2)cc1,.[1.9 µM],?,.,.,20µM,.
Cn1nc(-c2ccc(C(=O)Nc3ccc(F)cc3)cc2)c2ccccc2c1=O,/,/,/,.,?,.
CC(C)[C@](N)(C(=O)O)c1ccccc1,.[10 µM],.,/,/,.[13.5 µM],/
COc1cc(CNc2nnnn2C)ccc1OCc1c(F)cccc1Cl,/,/,/,.,.,/
CC(C)CN(CC(C)C)C1=N/C(=C\c2ccco2)C(=O)N1c1ccccc1,.,?,.,.,13µM,.
Cc1ccc(CNC(=O)CCS(=O)(=O)c2cc(Br)cc3c2N(C(=O)C2CC2)CC3)o1,.,?,?,.,10µM,.
COc1ccc(C2OC3C(CO)OC(n4cnc5c(=O)[nH]c(N)nc54)C3O2)cc1 (configuration not stated),/,16µM,/,/,.,/
CC(C)c1ccc(/C=N/Nc2ccc(C(=O)O)cc2)cc1,.[0.074 µM],14µM,.,.,?,.
CCCc1[nH]n(-c2ccc([N+](=O)[O-])cc2)c(=O)c1C=NCCc1c[nH]c2ccccc12,.[10 µM],.,.,.,.,.
CCOC(=O)c1nn(-c2ccc(F)cc2)c2nc(-c3ccccc3)c(C#N)c(=O)n12,/,?,.,.,?,.
N#Cc1cn(-c2ccccc2)nc1-c1ccccc1,.[10 µM],.,.,.,.,.
Cc1nnc(SCc2nnc(-c3cccs3)o2)n1Cc1ccccc1,.[10 µM],/,/,.,13µM,.
Cc1ccc(-c2cnc3n2CCCCC3)cc1,.[10 µM],/,/,.,.,.
O=C1c2ccccc2C(=O)c2c1ccc(C(=O)N1CCCCC1)c2NCCO,.,?,?,.,.,.
Cc1ccc(C2(C)NC(=O)N(CC(=O)Nc3cccnc3Cl)C2=O)cc1 (configuration not stated),.,/,/,?,3.16µM,.
COc1cc(NC(C)CCCN)c2ncccc2c1 (configuration not stated),.,.,/,.,.,/
Cc1ccc(NC(=O)c2ccc(-c3nn(C)c(=O)c4ccccc34)cc2)cc1,.,17.8µM,.,.,.,.[9.22 µM]
O=S(=O)(Nc1nc(CN2CCOCC2)nc2sc3c(c12)CCCC3)c1cc(F)ccc1F,.,.,.,.,14.1µM,.
SMILES,HTT ATP protect,HPGD inh,PNC inhibitor,CBFb-RUNX1 inh,ALDH1A1 inh,HTT aggregate
O=C(CSc1nnc(C2CC2)n1-c1ccccc1)NCc1ccco1,.,.,.,.,.,.
CCOC(=O)c1ccc(NC(=O)CCNS(=O)(=O)c2ccc3c(c2)oc(=O)n3C)cc1,.[10 µM],.,.,.,.,.
C=CCC1(NC(C)c2ccccc2)CCCCC1 (configuration not stated),.[10 µM],.,-113,.,.,.
C=CCN1C(c2ccccc2)=CS/C1=C(\C#N)c1nnc2n1CCCCC2,.,25µM,.,.,18µM,?
COc1cccc(C(C(=O)NCC2CCCO2)N(CC2CCCO2)C(=O)CN2C(=O)c3ccccc3S2(=O)=O)c1 (configuration not stated),.[10 µM],/,/,.,14.1µM,.[9.22 µM]
Cc1ccccc1-n1c(C)nnc1SCC(=O)N1CCc2ccccc2C1,/,.,-106.6,.,.,.
CC1CCCC(C)N1C(=O)Cn1c(SCC(=O)Nc2ccc3c(c2)OCO3)nc2ccccc21 (configuration not stated),.,.,?,.,5µM,.
COc1ccc(C2C(C(=O)N3CCCCC3)c3ccccc3C(=O)N2C)cc1 (configuration not stated),.,/,.,.,14.1µM,.
COC(=O)[C@H](Cc1ccccc1)NC(=O)[C@]1(C)C[C@H]1[C@H](NC(=O)OCc1ccccc1)c1ccccc1,.,.,/,.,?,/
Cc1noc(C)c1N=Nc1ccccc1C(=O)O,.,/,/,.,.,.
O=c1[nH]cnc2sc3c(c12)CCCC3,.,.,.,.,.,13µM
CC(C)[C@H](/C=C/C[Si](C)(C)C)[C@H](C)C(O)/C=C/CCCOC(=O)C(C)(C)C (some centres not stated),/,/,/,.,/,/
COc1ccc(-c2nc3cnc(N4CCN(C)CC4)nc3n(CCc3ccccc3)c2=O)cc1,.,/,/,/,?,/
Cc1c(NC2=NC(C)(C)Cc3ccccc32)c(=O)n(-c2ccccc2)n1C,.[1.9 µM],.,-88,.,.,.
CSc1nc2ccc(NS(=O)(=O)c3ccc(Cl)s3)cc2s1,.,25µM,.,.,40µM,?
O=C1c2ccc(-c3nc4ccccc4o3)cc2C(=O)N1Cc1cccnc1,.,/,/,/,/,/
CN(C)/C=C/C(=O)c1nnn(C2CCCCC2)c1NC1CCCCC1,.,.,.,.,14µM,?
O=C(NCc1ccccc1)C1=C[C@@H](c2ccc(Br)cc2)C[C@@H](OCCCCO)O1,.[10 µM],/,/,.,25.1µM,.[9.22 µM]
O=c1[nH]cnc2sc3c(c12)CCCCC3,.,/,/,.,.,.
CCC(=O)Nc1ccc(NC(=O)CSc2nc3cc4c(cc3cc2C)CCC4)cc1,.,.,.,.,11µM,.
CCOC(=O)c1c(C)nn(Cc2cccc(Cl)c2)c1N,.,28µM,?,.,.,.
O=C(CSc1nnc(SCc2cccc3ccccc23)s1)c1ccc2c(c1)OCO2,.,?,.,.,0.398µM,.

# High-throughput results as filed in PubChem.
